In the OligoGym collection one finds sensor-assay potency score (higher = more potent) data, which are given here for 15 sequences.
Note: reference of the scale not given here.

One experiment addresses ATG16L1. Description: pooled miR-30 sensor sort-seq; sequence = guide strand. Conditions: shRNA.
As to TTTCTTGTGTAATTCAGTCAGT, the sensor-assay potency score (higher = more potent) was -0.093.
On the same count and under the same terms, the value for TTTTTCTCCAAATACTTCCCAA was -0.436.
As for TATCATTGCAACTGGATCCTGC, the sensor-assay potency score (higher = more potent) worked out at 0.235.
Still for that read-out and setting: with TTCCCTGTGAGCACACTCCAGA the figure was -0.634.

The target in the next experiment is ATHL1. Described as above. Conditions: shRNA.
With TGGAACATCAGGATACTCGGGA, the sensor-assay potency score (higher = more potent) is -0.126.
As to TCCACAGTGAGTGACTCGGTGG, the sensor-assay potency score (higher = more potent) was -1.15.
Take TTGATCTTGTCAGCCACCGCCA: the sensor-assay potency score (higher = more potent) was -0.876.
As to TTTTTGGCAAAGCTGCACCTGA, the sensor-assay potency score (higher = more potent) is -0.809.
Same read-out and setting: the value for TCGAGCTGTGACCTCCACGGTC was -1.01; that for TAAATCTCCAGATTTTTCCTGC was 0.146.
Take TCAAAGGGTACCTTGATCTTGT: the sensor-assay potency score (higher = more potent) stood at 0.372.
Turning to TACCTTGATCTTGTCAGCCACC, the sensor-assay potency score (higher = more potent) was -0.985.
On the same count and under the same terms, the value for TTGGTGTACACAGAGTTGTTGA was -0.594; that for TACACAGAGTTGTTGACCCCTG was -0.218; that for TCGAAATAGCTGCAGGTCCTGG was -1.24.
